Screening data deposited in PubChem BioAssay by National Center for Advancing Translational Sciences (NCATS).
BRCT PPI green – BRCA1 BRCT-phosphoprotein interaction inhibition; BRCA1 BRCT-phosphopeptide binding, green fluorescence polarization; hit rate 0.05% among 75,000; AID 875; Potency, µM (titrated, usually from 76.9 µM), actives largely listed as inhibitors
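Compounds were incubated for 12 min at room temperature with a complex of 100 nM fluorescein-tagged pBACH1 decapeptide and 250 nM His-tagged BRCT protein. Buffer was phosphate pH 7.3 with EDTA, DTT and Tween 20. Disruption of binding lowers the polarization signal.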
TsaE inh – displaces an ADP probe from E. coli YjeE (TsaE) | Potency, µM | purified YjeE enzyme, qHTS inhibition assay | hit rate 0.05% among 71,000 | P0AF67
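Purified YjeE (10 uM) with BODIPY Texas Red-labeled ADP probe (2 uM); compounds pin-transferred, 15 min at room temperature. Binding inhibition read as decreased fluorescence polarization; ADP titration as control.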
BRCT PPI red – disrupts BRCA1 BRCT binding to phosphoprotein, red fluorophore readout; hit rate 0.03% among 75,000; AID 892; BRCT-phosphopeptide binding, red fluorescence polarization; Potency, µM (doses to about 76.9 µM), usual class: inhibitors; P38398
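Rhodamine-labelled pBACH1 10-mer (100 nM) bound to BRCT domain (100 nM) at pH 7.3; compounds incubated 12 min room temperature, polarization read. Free peptide defines full inhibition; unlabelled decapeptide titrated as control.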
Casp1 inh – caspase-1 (human) inhibition, allosteric or competitive; hit rate 0.03% among 75,000; P29466; Caspase-1 enzyme, Ac-WEHD-AFC fluorogenic rate; Potency, µM (doses to about 57.5 µM), hits mostly inhibitors
Pol III holo inh – inhibitors of bacterial DNA polymerase III holoenzyme; hit rate 0.25% among 71,000; reconstituted DNA polymerase III holoenzyme replication, biochemical; Potency, µM (top dose mostly 57.1 µM)
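Reconstituted *E. coli* holoenzyme (0.35 nM Pol III, 1 nM beta, 154 nM SSB, 2 nM primase) was preincubated with compound for 15 min at RT. Synthesis on 1.4 nM ssM13Gori ran 35 min, then was stopped with PicoGreen/EDTA and read as dsDNA fluorescence.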
Casp7 inh – blocks human caspase-7 allosterically or competitively; recombinant caspase-7, Ac-DEVD-AFC fluorescence rate; Potency, µM (highest dose often 57.5 µM), usual class: inhibitors; hit rate 0.02% among 75,000; active = well fitted inhibition curve with a large enough effect in the main read-out, with a control signal flat, not every such curve was filed as active; inconclusive = small, poorly fitted or top-dose-only effect, or a change in a side signal
Large screens that a line does not name were inactive; ! = not active in a repeat. In the library only some 0.29% were active in any assay of this set; here they are far more common. Unless noted, calls follow the shape of the dose curve; as a rule, active = well fitted curve in the direction sought with a large enough effect; inconclusive = small, poorly fitted or top-dose-only effect, or another doubt; inactive = no such curve, though single readings can be large; an effect the other way counts as inactive or inconclusive.

CN1C[C@@H](C(=O)N[C@]2(C)O[C@]3(O)[C@H]4CCCN4C(=O)[C@H](Cc4ccccc4)N3C2=O)C[C@H]2c3cccc4[nH]cc(c34)C[C@@H]21	none
O=C(O)c1cccc(-n2cccc2/C=N/O)c1	Pol III holo inh 15.8µM
CCCN1C[C@@H](CSC)C[C@H]2c3cccc4[nH]cc(c34)C[C@@H]21	none
COc1ccc(C2CC(=O)N3CN(c4ccc(C)c(Cl)c4)CSC3=C2C#N)cc1OC (centres undefined)	Casp1 inh 31.6µM, Casp7 inh inconclusive
O=C(c1ccco1)[C@@H]1[C@@H]2C(=O)N(c3ccc(Br)cc3)C(=O)[C@@H]2C2c3ccccc3C=CN21 (some centres undefined)	Casp7 inh inconclusive (no result: Casp1 inh)
CC(=O)N[C@@H](CC(=O)O)C(=O)N[C@@H](CCC(=O)O)C(=O)O	Pol III holo inh 20µM!
O=C1C(Cl)=C(NCCN2CCOCC2)C(=O)c2ncccc21	Casp1 inh 6.31µM (no result: TsaE inh, Pol III holo inh)
Cc1cc(S(=O)(=O)Nc2ccccc2C(=O)O)ccc1F	none (no result: TsaE inh, Pol III holo inh)
CCOC(=O)[C@@H](O)Cc1cnc2ccccc2n1	none
CCNC(=O)[C@@H]1O[C@@H](n2cnc3c(N)nc(NCCc4ccc(CCC(=O)O)cc4)nc32)[C@H](O)[C@@H]1O	none
O=c1cc(-c2ccccc2)oc2c(O)c(O)ccc12	none (no result: TsaE inh, Pol III holo inh)
O=C1CCN2C=Nc3cccc4ccc1c2c34	BRCT PPI green 15.8µM, Casp7 inh inconclusive (no result: Casp1 inh)
O=S(=O)(O)c1cc(S(=O)(=O)O)c2c(N=Nc3cccc4ccccc34)c(O)ccc2c1	none
O=c1cc(-c2ccc(O)c(O)c2)oc2cc(O[C@@H]3O[C@@H](CO)[C@@H](O)[C@@H](O)[C@H]3O)cc(O)c12	Pol III holo inh 1µM (no result: BRCT PPI green, BRCT PPI red, Casp1 inh, Casp7 inh)
CC(CN(C)C)NC(=O)c1ccc(-n2c(=O)c(=O)[nH]c3ccccc32)cc1 (centres undefined)	none (no result: TsaE inh, Pol III holo inh)
O=c1nc2s/c(=C\c3ccco3)c(=O)n2nc1Cc1ccc(F)cc1	Pol III holo inh 15.8µM
O=C1CC(N2CCN(c3ccccc3)CC2)C(=O)N1c1ccc2c(c1)OCCO2 (centres undefined)	none
CCN(CC)CCOc1nc(C)nc2c1oc1ccccc12	none
N#CC(=NCCO)C1=C(O)c2ccccc2C1=O	none
Cc1ccccc1-c1ccc2ncnc(NCc3cccs3)c2c1	TsaE inh inconclusive, Casp1 inh inconclusive, Pol III holo inh inconclusive, Casp7 inh 15.8µM
COc1ccc(N2CCN(Cc3cc(=O)oc4ccc(Cl)cc34)CC2)cc1	none
CCN(CC)CC[n+]1ccc2c(C)c3[nH]c4ccc(O)cc4c3c(C)c2c1	Pol III holo inh 1.26µM
CCN1CCCC1CNC(=O)c1ccc(-n2c(=O)c(=O)[nH]c3ccccc32)cc1 (centres undefined)	none (no result: TsaE inh, Pol III holo inh)
COc1ccc(-c2cc(=O)c3c(O)cc(O[C@H]4OC(COC5OC(C)C(O)C(O)[C@H]5O)C(O)C(O)C4O)cc3o2)cc1O (some centres undefined)	none (no result: TsaE inh, Pol III holo inh)
COc1ccc(N2CSC3=C(C#N)C(c4ccc(OC)c(OC)c4)CC(=O)N3C2)c(OC)c1 (centres undefined)	Casp1 inh inconclusive, Casp7 inh inconclusive
CC(=O)[C@@H]1[C@@H]2C(=O)N(c3ccc(F)c(Cl)c3)C(=O)[C@@H]2C2c3ccccc3C=CN21 (some centres undefined)	Casp1 inh 31.6µM, Casp7 inh inconclusive
CCOC(=O)C1CCN(C(=O)Nc2ccc3nc(-c4ccco4)c(-c4ccco4)nc3c2)CC1	BRCT PPI red inconclusive, Pol III holo inh 12.6µM, Casp7 inh inconclusive (no result: Casp1 inh)
CCOC(=O)C1CCN(C(=O)Nc2ccc3c(c2)nc(C)n3C)CC1	none
CC(=O)[C@@]1(O)CC[C@@H]2[C@@H]3CCC4=CC(=O)CC[C@@]4(C)[C@H]3CC[C@]21C	none
CN(C)CCOc1nc(-c2ccccc2)nc2c1oc1ccccc12	Pol III holo inh 25.1µM
COc1cccc(OC)c1-c1nn2c(-c3cc(-c4ccccc4)n[nH]3)nnc2s1	TsaE inh inconclusive, Pol III holo inh 12.6µM
O=C1C(Cl)=C(NC2CCc3ccccc32)C(=O)c2ncccc21 (centres undefined)	Casp1 inh 1.58µM, Casp7 inh inconclusive
CO[C@@H]1/C=C\O[C@]2(C)Oc3c(C)c(O)c4c(O)c(cc(O)c4c3C2=O)NC(=O)/C(C)=C\C=C/[C@H](C)[C@@H](O)[C@H](C)[C@H](O)[C@H](C)[C@H](OC(C)=O)[C@@H]1C	none
O=c1oc(-c2ccco2)nc2ccccc12	none
Cn1c(O)c(N=N/C(=N/c2ccccn2)c2ccccn2)c2cc(Br)ccc21	none (no result: TsaE inh, Pol III holo inh)
COc1ccc2nc3cc(Cl)ccc3c(Nc3ccc(O)c(CN4CCN(C)CC4)c3)c2c1	Pol III holo inh 5.01µM, Casp7 inh inconclusive (no result: Casp1 inh)
Nc1ccccc1N=Nc1c(S(=O)(=O)O)cc2cc(S(=O)(=O)O)cc(O)c2c1O	Pol III holo inh 2.51µM
COc1ccc(/C=N/NC(=O)c2cc(-c3ccc(Cl)cc3)n[nH]2)cc1OC	none (no result: TsaE inh, Pol III holo inh)
CCCCC[C@H](CC(=O)NO)C(=O)N[C@@H](C(=O)N1CCC[C@H]1CO)C(C)C	none
N#Cc1sc2nc(-c3ccccc3)cc(-c3ccco3)c2c1N	Casp7 inh 25.1µM (no result: Casp1 inh)
c1coc(-c2nc3ccccc3nc2-c2ccco2)c1	Pol III holo inh 25.1µM, Casp7 inh inconclusive (no result: Casp1 inh)
O=C(Nc1ccc2nc(-c3ccco3)c(-c3ccco3)nc2c1)N1CCCCCC1	BRCT PPI red inconclusive, Pol III holo inh 15.8µM, Casp7 inh inconclusive (no result: Casp1 inh)
C[C@H]1[C@H](O)[C@@H](C)C=CC=CC=CC=CC=CC=CC=C[C@H](O[C@@H]2O[C@@H](C)[C@H](O)[C@@H](N)[C@@H]2O)C[C@@H]2O[C@](O)(C[C@@H](O)C[C@@H](O)[C@@H](O)CC[C@@H](O)C[C@@H](O)CC(=O)O[C@H]1C)C[C@H](O)[C@H]2C(=O)O	none
c1ccc2c(c1)CCCC2NC1=NCCC1 (centres undefined)	none
Cc1c2oc3c(C)ccc(C(=O)N[C@@H]4C(=O)N[C@@H](C(C)C)C(=O)N5CCC[C@@H]5C(=O)N(C)CC(=O)N(C)[C@@H](C(C)C)C(=O)O[C@H]4C)c3nc-2c(C(=O)N[C@@H]2C(=O)N[C@@H](C(C)C)C(=O)N3CCC[C@@H]3C(=O)N(C)CC(=O)N(C)[C@@H](C(C)C)C(=O)O[C@H]2C)c(N)c1=O	Pol III holo inh 0.126µM
O=c1cc(-c2ccccc2O)oc2c(O)c(O)ccc12	Pol III holo inh 0.501µM
COc1ccc(-c2nn3c(-c4ccccc4)nnc3s2)cc1	none
O=C1C(SCCO)=C(SCCO)C(=O)c2ccccc21	Casp1 inh 15.8µM, Pol III holo inh 31.6µM!
Clc1ccccc1-c1nccc(NCCN2CCOCC2)n1	none
